In PubChem BioAssay (NCATS):
“And” between values parts separate entries of the source, which are not always exact repeats. Equal values may be shown once. Inconclusive results are not listed. The source holds several records for some structures; these can differ, active in one and inactive in another. The source made the active and inactive calls. Unless noted, the call rests on the fitted dose curve; in most records, active means well fitted inhibition curve with a large enough effect; inconclusive means small, poorly fitted or top-dose-only effect; inactive means flat fitted curve, though single readings scatter.

Columns and labels:
[1] = Drug repurposing screens with cells derived from glioblastoma tumor samples (AID 1345199); conditions: GBM patient neurospheres viability, ATP luminescence, 48 h; further: nearly all actives have a fitted effect of over 40% in size; further: potency means the concentration at half of the fitted maximal effect; on activity, negative = cell killing: on the % scale 0 is the no-effect control and ±100 the full control effect
Method in brief: (§1)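 Four patient lines of CD133+ GBM neurospheres were screened at several concentrations; hits were retested in those lines plus three slower-growing GBM lines, using 48-hour treatment and ATP-based viability.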

[2] = tested on: astro; assay: as above; conditions: viability, ATP luminescence, 48 h; series mostly up to 45.9 µM
Method in brief: as §1

[3] = target: Nuclear receptor subfamily 1 group I member 2 (Rattus norvegicus) (UniProt Q9R1A7); assay: qHTS assay for small molecule activators of the rat pregnane X receptor (rPXR) signaling pathway (AID 651751; call rule not given here; further: 0% is about no effect); conditions: rPXR reporter cells, luciferase (One-Glo), 24 h
[4] = qHTS assay for small molecule activators of the human pregnane X receptor (PXR) signaling pathway (AID 720659; call rule not given here; further: 0% is about no effect); conditions: DPX-2 HepG2 CYP3A4-luciferase, 24 h; series mostly up to 92.3 µM
[5] = at 45.9 µM (top of the series), tumour line B
[6] = at 45.9 µM (top of the series), tumour line D
[7] = at 46.1 µM (top of the series), tumour line C
[8] = at 20 µM (top of the series), tumour line C
[9] = at 21.2 µM (top of the series), tumour line B
[10] = at 21.2 µM (top of the series), tumour line D
[11] = at 99.2 µM (top of the series), tumour line C
[12] = at 46 µM (top of the series), tumour line A
[13] = at 21.3 µM (top of the series), tumour line A

Chain of Nuclear receptor subfamily 1 group I member 2 (Rattus norvegicus) (Q9R1A7 whole entry, looked up): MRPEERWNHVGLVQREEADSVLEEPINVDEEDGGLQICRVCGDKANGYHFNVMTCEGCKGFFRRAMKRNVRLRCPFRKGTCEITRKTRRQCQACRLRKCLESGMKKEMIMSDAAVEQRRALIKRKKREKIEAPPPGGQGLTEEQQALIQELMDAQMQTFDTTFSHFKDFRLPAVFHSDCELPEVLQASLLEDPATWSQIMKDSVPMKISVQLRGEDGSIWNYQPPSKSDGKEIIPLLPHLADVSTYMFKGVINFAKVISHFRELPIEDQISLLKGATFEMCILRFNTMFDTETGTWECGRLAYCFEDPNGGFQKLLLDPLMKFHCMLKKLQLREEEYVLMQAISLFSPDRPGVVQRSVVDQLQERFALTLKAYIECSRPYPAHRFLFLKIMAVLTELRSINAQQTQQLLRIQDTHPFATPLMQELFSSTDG

C=C[C@H]1CN2CC[C@H]1C[C@H]2[C@H](OC(=O)OCC)c1ccnc2ccc(OC)cc12
active: Potency ([1]; tumour line A) 10 µM
inactive: activity, negative = cell killing [1, 5] -6.26% | activity, negative = cell killing [1, 6] -11.2% | activity, negative = cell killing [1, 7] 18.3% | Potency [2]

C[N+]1([O-])[C@@H]2CC(OC(=O)[C@H](CO)c3ccccc3)C[C@H]1[C@@H]1O[C@@H]12 (some centres not stated)
inactive: activity, negative = cell killing [1, 8] 3.96% | activity, negative = cell killing [1, 9] 5.23% | activity, negative = cell killing [1, 10] -9% | activity, negative = cell killing [1, 5] -10.9% | activity, negative = cell killing [1, 6] -17.4% | activity, negative = cell killing [1, 7] 30.8% | Potency [2]

CC(=O)Oc1ccc2c3c1O[C@H]1[C@@H](OC(C)=O)C=C[C@H]4[C@@H](C2)N(C)CC[C@@]341
inactive: activity, negative = cell killing [1, 5] 1.1% | activity, negative = cell killing [1, 6] -2.21% | activity, negative = cell killing [1, 7] -13.5% | activity, negative = cell killing [1, 11] -29.8% | activity, negative = cell killing ([1]; at 108 µM (top of the series), tumour line B) -14.9% | Potency [2]

[S]=[Sb](=[S])[S][Sb](=[S])=[S]
inactive: activity, negative = cell killing [1, 5] -4.98% | activity, negative = cell killing [1, 6] -5.67% | activity, negative = cell killing [1, 12] -28.3% | activity, negative = cell killing [1, 7] -1.84% | Potency [2]

CC(=O)OCC(=O)[C@H]1CC[C@H]2[C@@H]3CC[C@H]4C[C@H](O)CC[C@]4(C)[C@H]3C(=O)C[C@]12C
inactive: activity, negative = cell killing [1, 8] -20.2% | activity, negative = cell killing [1, 9] -4.33% | activity, negative = cell killing [1, 10] 0.678% | activity, negative = cell killing [1, 13] -6.64% | Potency [2]

CNC(=O)OCC[N+](C)(C)C
inactive: activity, negative = cell killing [1, 5] -5.85% | activity, negative = cell killing [1, 6] -20% | activity, negative = cell killing [1, 12] -22.4% | activity, negative = cell killing [1, 7] -19.7% | Potency [2]

CC(=O)O[C@H]1CC[C@@]2(C)C(=CC[C@@H]3[C@@H]2CC[C@]2(C)C(=O)CC[C@@H]32)C1
active: Potency ([1]; tumour line A) 7.94 µM
inactive: activity, negative = cell killing [1, 8] -28.7% | activity, negative = cell killing [1, 9] -3.53% | activity, negative = cell killing [1, 10] -21.5% | Potency [2]

COC1=CC=C2[C@H]3Cc4ccc(OC)c5c4[C@@]2(CCN3C)[C@H]1O5
active: Potency ([1]; tumour line A) 35.5 µM | Potency ([1]; tumour line D) 35.5 µM
inactive: activity, negative = cell killing [1, 8] -9.82% | activity, negative = cell killing [1, 9] -2.9% | activity, negative = cell killing [1, 10] -4.5% | activity, negative = cell killing ([1]; at 91.6 µM (top of the series), tumour line B) -4.24% | activity, negative = cell killing [1, 11] 12% | Potency [2]

C#CCN1CC(=O)N(COC(=O)C2C(C=C(C)C)C2(C)C)C1=O (configuration not stated)
inactive: activity, negative = cell killing [1, 5] -9.8% | activity, negative = cell killing [1, 6] 15.2% | activity, negative = cell killing [1, 12] -23.1% | activity, negative = cell killing [1, 7] -15.9% | Potency [2]

O=C1C[C@@H]2OCC=C3CN4CC[C@]56c7ccccc7N1[C@H]5[C@H]2[C@H]3C[C@H]46 (tested in a mixture with another compound)
active: Potency ([1]; tumour line A) 20 µM
inactive: activity, negative = cell killing [1, 5] -8.18% and -6.54% | activity, negative = cell killing [1, 6] -14.5% and -6.5% | activity, negative = cell killing [1, 7] 1.96% and -18.9% | Potency [2]

OC[C@@H](O)[C@H]1O[C@@H]2O[C@@H](C(Cl)(Cl)Cl)O[C@@H]2[C@H]1O
inactive: activity, negative = cell killing [1, 5] -12.9% | activity, negative = cell killing [1, 6] -1.55% | activity, negative = cell killing [1, 12] -29.4% | activity, negative = cell killing [1, 7] 7.8% | Potency [2]

CC1CCC(C(C)C)C(OC(=O)c2ccccc2N)C1 (configuration not stated)
active: Potency ([1]; tumour line A) 12.6 µM | Potency ([1]; tumour line B) 35.5 µM
inactive: activity, negative = cell killing [1, 7] 13.8%

CC1(C)S[C@@H]2[C@H](N)C(=O)N2[C@H]1C(=O)O
inactive: activity, negative = cell killing [1, 8] -3.46% | activity, negative = cell killing [1, 9] -7.3% | activity, negative = cell killing [1, 10] -20.2% | activity, negative = cell killing [1, 13] -24.1% | Potency [2]

CN(C)[C@@H]1C(=O)C(C(N)=O)=C(O)[C@@]2(O)C(=O)C3=C(O)c4c(O)ccc(Cl)c4[C@@](C)(O)[C@H]3C[C@@H]12
inactive: activity, negative = cell killing [1, 8] -1.9% | activity, negative = cell killing [1, 9] -17.1% | activity, negative = cell killing [1, 10] 7.37% | activity, negative = cell killing [1, 13] -17.5% | Potency [2]

ClC1C(Cl)C(Cl)C(Cl)C(Cl)C1Cl (configuration not stated)
inactive: activity, negative = cell killing [1, 5] -3.31% | activity, negative = cell killing [1, 6] -6.39% | activity, negative = cell killing [1, 12] -20.5% | activity, negative = cell killing [1, 7] -11% | Potency [2]

c1cc2c(c(NC3=NCCN3)c1)CCCC2
active: Potency ([1]; tumour line A) 14.1 µM
inactive: activity, negative = cell killing [1, 5] -18.6% | activity, negative = cell killing [1, 6] -28.2% | activity, negative = cell killing [1, 7] 1.62% | Potency [2]

O=S(=O)(O)c1cc(O)ccc1O
inactive: activity, negative = cell killing [1, 8] 0.614% | activity, negative = cell killing [1, 9] -13.4% | activity, negative = cell killing [1, 10] -2.62% | activity, negative = cell killing [1, 13] -30% | Potency [2]

CC(N)Cc1ccc(O)cc1 (configuration not stated)
inactive: activity, negative = cell killing [1, 5] -3.82% | activity, negative = cell killing [1, 6] -1.1% | activity, negative = cell killing [1, 12] -18.1% | activity, negative = cell killing [1, 7] 5.3% | Potency [2]

CC(C)CCON=O
inactive: activity, negative = cell killing [1, 5] 0.0037% | activity, negative = cell killing [1, 6] -3.58% | activity, negative = cell killing [1, 12] -24.7% | activity, negative = cell killing [1, 7] 2.53% | Potency [2] | max response [3] 1.54% | outcome [4]

ClC(Cl)(Cl)Cl
inactive: activity, negative = cell killing [1, 5] -3.78% | activity, negative = cell killing [1, 6] 4.09% | activity, negative = cell killing [1, 12] -14.3% | activity, negative = cell killing [1, 7] -6.14% | Potency [2] | outcome [4]
